This is an account of results in PubChem BioAssay (EPA / NIEHS).

Assay [1] in a line: BSK_3C_SRB: Viability Assessment in the BioMAP Diversity Plus: 3C Assay (AID 2283023).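 Further: cells read 24 h after compound dosing; fitted both ways against DMSO so a hit may be signal rise or drop.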 Particulars: primary human endothelial cells (HUVEC). The method, boiled down:
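HUVEC, 24 h post-dose; 10% TCA fix, 0.1% SRB stain, A560 nm. Bidirectional curve fit vs DMSO negative control.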

Read-out in assay [2]: Matrix Metallopeptidase 1 (MMP1), MMP1 (gene 4312)
Briefly: BSK_BE3C_MMP1: BioMAP Diversity Plus: BE3C Assay for Matrix Metallopeptidase 1 (MMP1) Biomarker Activity (AID 2283024). Particulars: primary human bronchial epithelial cells; actives raise or lower the signal. The method, boiled down:
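In this multiplexed primary-cell system, human bronchial epithelium received chemicals for 24 h before an ELISA for MMP1. Values reflect bidirectional fits normalised to the DMSO baseline.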

The nature of assay [3]: BSK_3C_Vis: BioMAP Diversity Plus: 3C Assay for Morphology Visualization (AID 2283025).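 Further: fitted both ways so gain or loss versus DMSO counts.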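 On AC50: light microscopy image of cell morphology used as background control.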 Particulars: primary human endothelial cells (HUVEC). The method, boiled down:
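Light-microscopy morphology readout, 24 h exposure, human primary umbilical vein endothelium; analysed relative to DMSO with bidirectional fitting.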

Read-out in assay [4]: Pselectin, SELP (gene 6403)
Briefly: BSK_4H_Pselectin: BioMAP Diversity Plus: 4H Assay for Pselectin Biomarker Activity (AID 2283026). Particulars: primary human endothelial cells (HUVEC); actives raise or lower the signal. In outline:
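Bidirectional fits against DMSO gave the endpoint. Cells: primary human umbilical vein endothelium, chemical-treated for 24 h before ELISA detection of P-selectin.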

A short description of assay [5]: BSK_4H_SRB: Viability Assessment in the BioMAP Diversity Plus: 4H Assay (AID 2283027).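 Further: cells exposed to compound for 24 h before staining.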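 On AC50: curves fitted both ways versus DMSO so AC50 may be loss or gain.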 Particulars: primary human endothelial cells (HUVEC). The method, boiled down:
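HUVEC, 24 h post-dose; 10% TCA fix, 0.1% SRB stain, A560 nm. Total protein = overt cytotoxicity, parallel to biomarker read. Bidirectional fit vs DMSO baseline.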

A short description of assay [6]: BSK_BE3C_SRB: Viability Assessment in the BioMAP Diversity Plus: BE3C Assay (AID 2283028).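 On AC50: fitted both ways so AC50 may mark signal gain or loss versus DMSO.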 As to conditions: primary human bronchial epithelial cells. In outline:
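Primary human bronchial epithelium; chemical dosing, 24 h; 10% TCA fix, 0.1% SRB stain, A560; bidirectional fit vs DMSO baseline.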

Read-out in assay [7]: Thrombomodulin, THBD (gene 7056)
Briefly: BSK_3C_Thrombomodulin: BioMAP Diversity Plus: 3C Assay for Thrombomodulin Biomarker Activity (AID 2283029). Particulars: primary human endothelial cells (HUVEC); actives raise or lower the signal. In outline:
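In a multiplexed primary-cell system, human umbilical vein endothelium received chemical and was assayed 24 h later for thrombomodulin by ELISA. Parallel cultures were SRB-stained (0.1% SRB after 10% TCA fixation, read at 560 nm) to flag cytotoxicity.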

Read-out in assay [8]: Urokinase-type plasminogen activator receptor (uPAR), PLAUR (gene 5329)
Briefly: BSK_4H_uPAR: BioMAP Diversity Plus: 4H Assay for Urokinase-type plasminogen activator receptor (uPAR) Biomarker Activity (AID 2283030). Particulars: primary human endothelial cells (HUVEC); actives raise or lower the signal. The method, boiled down:
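HUVEC, 24 h post-dose; uPAR by ELISA; bidirectional fit vs DMSO baseline.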

Read-out in assay [9]: Vascular endothelial growth factor receptor 2 (Homo sapiens) (UniProt P35968)
Briefly: BSK_4H_VEGFRII: BioMAP Diversity Plus: 4H Assay for Vascular endothelial growth factor receptor 2 (VEGFR2) Biomarker Activity (AID 2283031).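 On AC50: cell-surface VEGFR2 protein level quantified by ELISA.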 Particulars: primary human endothelial cells (HUVEC); actives raise or lower the signal. In outline: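 HUVEC (human primary), 4H system; 24 h post-dose; VEGFRII by ELISA; bidirectional curve fit vs DMSO baseline; gain or loss of signal scored.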

Read-out in assay [10]: Human Leukocyte Antigen - DR isotype (HLADR), HLA-DRA (gene 3122)
Briefly: BSK_BE3C_HLADR: BioMAP Diversity Plus: BE3C Assay for Human Leukocyte Antigen - DR isotype (HLADR) Biomarker Activity (AID 2283032). Particulars: primary human bronchial epithelial cells; actives raise or lower the signal. The method, boiled down:
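BioMAP BE3C format: human bronchial epithelium, 24 h compound treatment, ELISA detection of HLA-DR, with bidirectional analysis relative to DMSO.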

Read-out in assay [11]: Vascular cell adhesion molecule 1 (VCAM1), VCAM1 (gene 7412)
Briefly: BSK_4H_VCAM1: BioMAP Diversity Plus: 4H Assay for Vascular cell adhesion molecule 1 (VCAM1) Biomarker Activity (AID 2283033).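 On outcome: cell-surface VCAM-1 protein measured by ELISA.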 Particulars: primary human endothelial cells (HUVEC); actives raise or lower the signal. The method, boiled down:
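In this human endothelial (HUVEC) system, biomarker ELISA was run 24 h after compound addition, and total protein in parallel wells was assessed by SRB at 560 nm; DMSO served as negative control.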

Read-out in assay [12]: Interferon-gamma inducible Protein 10 (IP10), CXCL10 (gene 3627)
Briefly: BSK_BE3C_IP10: BioMAP Diversity Plus: BE3C Assay for Interferon-gamma inducible Protein 10 (IP10) Biomarker Activity (AID 2283034). Particulars: primary human bronchial epithelial cells; actives raise or lower the signal. In outline: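 BE3C cells (human bronchial epithelial, primary); 24 h exposure; ELISA for IP-10; DMSO-referenced bidirectional fit.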

Read-out in assay [13]: Monokine induced gamma interferon (MIG), CXCL9 (gene 4283)
Briefly: BSK_BE3C_MIG: BioMAP Diversity Plus: BE3C Assay for Monokine induced gamma interferon (MIG) Biomarker Activity (AID 2283035).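 On outcome: MIG protein measured by ELISA in BE3C cultures after 24 h of dosing.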 Particulars: primary human bronchial epithelial cells; actives raise or lower the signal. The method, boiled down:
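Dose cells (human primary bronchial epithelial), incubate 24 h, quantify MIG by ELISA, then fit concentration–response in both directions relative to DMSO control.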

Read-out in assay [14]: Transforming growth factor beta 1 (TGFb1), TGFB1 (gene 7040)
Briefly: BSK_BE3C_TGFb1: BioMAP Diversity Plus: BE3C Assay for Transforming growth factor beta 1 (TGFb1) Biomarker Activity (AID 2283036;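 on outcome: TGF-b1 protein level measured by ELISA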). As to conditions: primary human bronchial epithelial cells; actives raise or lower the signal. In outline:
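TGF-b1 measured via ELISA, 24 h after chemical dosing of human bronchial epithelial cells (BE3C). Overt cytotoxicity assessed in parallel by SRB (0.1%, TCA-fixed, 560 nm); analysis bidirectional relative to DMSO.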

Read-out in assay [15]: Plasminogen activator inhibitor-1 (PAI1), SERPINE1 (gene 5054)
Briefly: BSK_BE3C_PAI1: BioMAP Diversity Plus: BE3C Assay for Plasminogen activator inhibitor-1 (PAI1) Biomarker Activity (AID 2283037). As to conditions: primary human bronchial epithelial cells; actives raise or lower the signal. The method, boiled down:
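In this multiplexed primary-cell system, bronchial epithelial cells receive test chemical and are sampled at 24 h. PAI-1 is read by ELISA, with DMSO serving as negative control for bidirectional fitting.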

Read-out in assay [16]: urokinase plasminogen activator (uPA), PLAU (gene 5328)
Briefly: BSK_BE3C_uPA: BioMAP Diversity Plus: BE3C Assay for urokinase plasminogen activator (uPA) Biomarker Activity (AID 2283038).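 On outcome: uPA protein level quantified by ELISA in cell cultures; uPA read one day after compound addition.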 As to conditions: primary human bronchial epithelial cells; actives raise or lower the signal. The method, boiled down:
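ELISA read-out of uPA in human lung primary bronchial epithelial cultures, 24 h post-dosing. Gain or loss of signal fitted bidirectionally relative to DMSO baseline; cytotoxicity checked in parallel cultures via SRB total protein stain.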

Read-out in assay [17]: Urokinase-type plasminogen activator receptor (uPAR), PLAUR (gene 5329)
Briefly: BSK_BE3C_uPAR: BioMAP Diversity Plus: BE3C Assay for Urokinase-type plasminogen activator receptor (uPAR) Biomarker Activity (AID 2283039).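 On outcome: uPAR protein level measured by ELISA on the cells; cells exposed to compound for one day before measurement.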 As to conditions: primary human bronchial epithelial cells; actives raise or lower the signal. The method, boiled down: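 Chemically treated human bronchial epithelial cells (lung primary) are assayed for uPAR by ELISA after 24 h, with data fitted in both directions using DMSO as negative control.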

Read-out in assay [18]: Interleukin-6 (IL6), IL6 (gene 3569)
Briefly: BSK_CASM3C_IL6: BioMAP Diversity Plus: CASM3C Assay for Interleukin-6 (IL6) Biomarker Activity for (AID 2283040). As to conditions: primary human coronary artery smooth muscle cells; actives raise or lower the signal.

For assay [19], the target named is human Vitamin D Receptor (VDR), VDR (gene 7421) (UniProt P11473). Briefly: ATG_VDR_TRANS: Attagene TRANS-FACTORIAL HepG2 Assay for human Vitamin D Receptor (VDR) (AID 2283022; active means hit-call score of the fitted dose curve at least 0.9, where 1 is the maximum). The method, boiled down:
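RT-PCR/capillary electrophoresis read-out of reporter mRNA induction in transiently transfected HepG2; 24 h dosing; chimeric NR-Gal4 (TRANS format); gain-of-signal fit against DMSO baseline.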

Read-out in assay [20]: Tissue plasminogen activator (tPA), PLAT (gene 5327)
Briefly: BSK_BE3C_tPA: BioMAP Diversity Plus: BE3C Assay for Tissue plasminogen activator (tPA) Biomarker Activity (AID 2283041).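 Further: tPA level quantified by ELISA one day after compound addition.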 As to conditions: primary human bronchial epithelial cells; actives raise or lower the signal. The method, boiled down: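 Using human lung primary bronchial epithelial cells, tPA was measured by ELISA 24 h after dosing; data fitted relative to DMSO.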

Structures are written as SMILES. Records with an inconclusive call do not appear. Calls of active or inactive are those of the source. How the source made its calls, unless noted: active means hit-call score of the fitted dose curve at least 0.9, where 1 is the maximum; inactive means score below 0.9.

Sequence of human Vitamin D Receptor (VDR), VDR (gene 7421) (P11473 whole entry, looked up, the tested form may be a part): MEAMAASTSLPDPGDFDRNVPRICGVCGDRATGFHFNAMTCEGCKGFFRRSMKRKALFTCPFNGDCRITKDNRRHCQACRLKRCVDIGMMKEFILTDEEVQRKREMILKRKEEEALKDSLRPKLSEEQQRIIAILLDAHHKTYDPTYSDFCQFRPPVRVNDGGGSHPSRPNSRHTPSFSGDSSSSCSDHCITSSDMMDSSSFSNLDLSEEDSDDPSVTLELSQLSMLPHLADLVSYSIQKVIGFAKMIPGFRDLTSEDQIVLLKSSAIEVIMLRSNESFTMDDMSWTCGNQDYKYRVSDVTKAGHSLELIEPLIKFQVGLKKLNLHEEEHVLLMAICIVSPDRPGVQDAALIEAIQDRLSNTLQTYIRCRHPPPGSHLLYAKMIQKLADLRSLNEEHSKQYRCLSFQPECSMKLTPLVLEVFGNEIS

Broadly, the AC50 is the concentration giving half of the maximal activity seen. Regarding `Cc1cc2c(cc1C(F)(F)F)N(C(=O)Nc1ccc(Oc3cccnc3C)nc1)CC2`, the outcome in [1], in [2], in [5], in assay [8], in assay [9] and in assay [11] was inactive. In addition, the outcome in [13], in assay [14], in [15], in assay [17] and in assay [18] was inactive. Further, the half-maximal activity concentration (AC50) in assay [3] was 36.6 µM (active); in [4], 8.67 µM (active); in assay [6] it was 15.8 µM (active); in assay [7], 5.4 µM (active); in assay [10], 5.03 µM (active); in assay [12], 13.1 µM (active). In addition, the half-maximal activity concentration (AC50) in assay [16] is 11.7 µM (active).

With `CC(C)(C)c1csc(-c2cc3cc(OCc4ccccc4CC(=O)O)ccc3o2)n1`, the result in assay [19], in assay [3], in [7], in [14] and in assay [18] was inactive. The AC50 is 21.5 µM (active) in assay [1]; 8.45 µM (active) in assay [2]; 18.7 µM (active) in [4]; 20 µM (active) in assay [5]; 12.2 µM (active) in assay [6]; 21 µM (active) in [8]. For the same molecule, the AC50 in assay [9] is 9.41 µM (active); in [11] it was 31.1 µM (active); in assay [12], 6.96 µM (active); in assay [13], 11.4 µM (active); in assay [15], 5.03 µM (active); in assay [16], 11.6 µM (active).

In the case of `CN(C)c1ccc(C(=C2C=CC(=[N+](C)C)C=C2)c2ccc(N(C)C)cc2)cc1`, the AC50 in [1] is 4.93 µM (active); in [2], 0.938 µM (active); in assay [3], 16 µM (active); in assay [4] it was 0.613 µM (active); in assay [5], 8.49 µM (active); in assay [6] it was 7.72 µM (active). Besides, the concentration at half-maximal activity (AC50) in assay [7] was 3.97 µM (active); in assay [8], 1.42 µM (active); in [9] it was 0.148 µM (active); in assay [11], 5.55 µM (active); in [12], 5.52 µM (active); in [13], 6.32 µM (active). Further, the concentration at half-maximal activity (AC50) in assay [14] is 0.73 µM (active); in [15], 0.228 µM (active); in assay [16] it was 1.97 µM (active); in assay [17] it was 5.52 µM (active); in assay [18] it was 6.61 µM (active).

In the case of `c1ccc2n[nH]nc2c1`, the outcome in [1], in [2], in assay [3], in assay [4], in assay [5] and in [6] was inactive. For the same molecule, the outcome in assay [7], in assay [8], in [9], in assay [11], in assay [12] and in assay [13] was inactive. Also, the outcome in assay [14], in assay [15], in assay [16], in [17], in assay [18] and in assay [20] was inactive.
